Hits are enriched below; roughly 3% of the tested compounds scored in any of these assays.
SNCA expr inh: reduces expression of the alpha-synuclein gene; HEK-293 SNCA-luciferase knock-in, luminescence, 24 h; Potency, µM (top dose mostly 57.2 µM), actives largely listed as inhibitors; actives 0.17% (n = 140,000); also: nearly all actives have a fitted effect of over 45% in size
KDM5B inh: inhibitors of human KDM5B histone demethylase. Q9UGL1. KDM5B demethylase, FDH-coupled NADH fluorescence (FDH is formaldehyde dehydrogenase). Potency, µM (series often up to 57.7 µM), most hits filed as inhibitors. actives 2.6% (n = 220,000). AID 1347165; also: nearly all actives have a fitted effect of over 70% in size
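Compound dilutions met 200 nM (final) KDM5BΔAP for 10 min at room temperature before substrate addition. The substrate mix held 12.5 µM H3K4me3 with cofactors 25 µM α-ketoglutarate and 50 µM Fe²⁺. NADH signal gain over 30 min defined activity.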
IP6K1 inhibitor: IP6K1 kinase inhibition | activity change, % (series mostly up to about 58 µM) | IP6K1 kinase, ADP-Glo luminescence, 2 h; active compounds read low | AID 1645851 | actives 0.81% (n = 140,000); in the data active = activity change below about -25%
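ADP-Glo luminescence measures ADP made by human IP6K1 during a 2 h RT reaction with ATP/IP6 (mix at 1.3 mM/130 uM); top library doses 57.5 and 19.1 uM final.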
HEK293 viab: reduces viability of HEK-293 SNCA reporter cells; HEK-293-SNCA-luc viability, GF-AFC fluorescence, 24 h; Potency, µM (doses to about 57.1 µM), actives largely listed as cytotoxic; actives 0.12% (n = 150,000); also: nearly all actives have a fitted effect of over 30% in size
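Cytotoxicity counterscreen: after 24 h compound treatment of genome-edited SNCA-luciferase HEK-293 cells, live-cell protease substrate GF-AFC read by fluorescence after 30 min; activity scaled between DMSO (0%) and medium-only (-100%), curves Hill-fitted.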
Hits are given with their value; - = inactive; ? = inconclusive; . = not tested or not shown; ! = not confirmed by another sample; [ ] = dose if it differs, or a comment. Unless noted, calls follow the shape of the dose curve; as a rule, active = well fitted curve in the direction sought with a large enough effect; inconclusive = small, poorly fitted or top-dose-only effect, or another doubt; inactive = no such curve, though single readings can be large; an effect the other way counts as inactive or inconclusive.

SMILES | SNCA expr inh | KDM5B inh | IP6K1 inhibitor | HEK293 viab
COc1ccc(-c2ccc3nc(-c4ccc(F)c(F)c4)oc3c2)c(OC)c1OC | - | - | - | -
CCCCS(=O)(=O)c1oc(-c2ccc(F)cc2)nc1S(=O)(=O)c1ccc(C)cc1 | ? | - | - | ?
c1ccc(-c2ccnc3nc(C4CCC4)nn23)cc1 | - | 28µM | - | -
Cc1ccc(C)c(NC(=O)c2cc3c(N4CCSCC4)nc(C)cn3n2)c1 | - | 32µM | - | -
COc1nc2nc(CC3CC3)n(C)c2cc1-c1ccncc1 | - | ? | - | -
O=C(NCC(F)F)C1CCCN(c2nc3ncccc3o2)C1 (stereo not drawn) | - | 28.2µM | - | -
CC1=C[C@@H](CNC(=O)NC2CCCCC2)[C@H](C(C)C)C[C@H]1Cc1nc2c(C)cccc2[nH]1 | - | - | - | -
Cc1cc(C(=O)NC[C@@H]2CC[C@H]3C[C@@H]2C3(C)C)ccc1Cl | ? | - | - | -
CCc1ccc(NC(=O)c2sc3nc4c(cc3c2N)CN(C(C)C)CC4)cc1 | . | - | . | .
CN(C)c1cccc(-c2nc(N3CCOCC3)cc3c2CN(Cc2cnn(C)c2)C3=O)c1 | - | - | - | -
CN(C)C[C@@H]1CN(c2ncccn2)C[C@H]1NC(=O)c1cc2ccccc2[nH]1 | - | 28.2µM | - | -
CC(c1ccc(F)c(F)c1)N(C)C(=O)c1cc2ccccc2[nH]1 (stereo not drawn) | . | - | . | .
CCc1cccc(NC(=O)c2sc3nc[nH]c(=O)c3c2C)c1 | - | - | - | -
COc1ccc2c(c1)CCN=C2C[C@H]1CN(C(=O)c2ccccc2)CC[C@H]1CC(=O)O | - | 28.2µM | - | -
COc1ccc(CC(=O)N2CCC3(CC2)CC(c2cccc(C(F)(F)F)c2)=NO3)cc1 | . | . | - | .
CC(=O)Nc1ccc(CN2CCCC3(COc4ccccc4C(=O)N3)C2)cc1 (stereo not drawn) | - | ? | - | -
O=C1NC2(CCCN(Cc3ccccc3C(F)(F)F)C2)COc2ccccc21 (stereo not drawn) | - | 35.5µM | - | -
COC(=O)C1=C(N)Oc2c(oc(CO)cc2=O)C1c1ccc(F)cc1F (stereo not drawn) | . | - | . | .
COc1ccc(CCNC(=O)CSc2nc(-c3ccc(Cl)cc3)nc3cc(=O)[nH]n23)cc1OC | . | - | . | .
CC(C)c1ccc(C2=NN(c3ccccc3)C(=O)CC2)cc1 | . | - | . | .
Cc1[nH]c2ccccc2c1C(=O)C(=O)N1CCN(C2CC2)CC1 | . | - | . | .
CC1=C(C(=O)OC(C)C)C(c2ccccc2Cl)N2C(CC(=O)NCC3CC3)=CSC2=N1 (stereo not drawn) | - | - | - | -
CCNC(=O)CC1COCCN1C(=O)c1csc(-c2cccs2)n1 (stereo not drawn) | - | 22.4µM | - | -
Nc1ncc(C(=O)N2CCCC3(CCOC3)C2)c(-c2ccccc2)n1 (stereo not drawn) | - | ? | - | -
O=C(NCc1cccs1)c1ccc2nccn2c1 | - | 35.5µM | - | -
SMILES | SNCA expr inh | KDM5B inh | IP6K1 inhibitor | HEK293 viab
CCc1ccc(OCC(=O)Nc2ccc(S(=O)(=O)Nc3ccccc3)cc2)c(Br)c1 | . | - | . | .
CN(C)CCOc1ccccc1-c1ccc(C#N)cc1 | - | 32µM | - | -
CCCCCCCCCCCCCCCC(=O)Nc1ccccc1 | . | - | . | .
Cc1cc(C)cc(C(=O)NCc2nnc3ccc(-c4ccccc4)nn23)c1 | - | 25µM | - | -
COc1ccc(Cl)cc1-c1ccc2c(c1)C(=O)N1CCN(C(=O)c3ccco3)C[C@H]1C(=O)N2 | - | 35µM | - | -
CN(c1ccccc1)c1ccc2nnc(-c3cc(C(=O)Nc4ccccn4)ccn3)n2n1 | - | 11µM | - | -
CCc1cccc(NC(=O)Cn2c(=O)n(Cc3ccccc3)c(=O)c3c(C)c(C(=O)N(C)C)sc32)c1 | 13µM | - | - | -
COc1nccnc1NC1CCN(C(=O)NCc2ccc(F)cc2)CC1 | - | 28.2µM | - | -
O=C(NC1CCN(c2nc3ncccc3o2)CC1)c1ccccc1 | - | 35µM | - | -
Cn1nccc1CN1CCC2(CC1)CC(=O)c1ccccc1O2 | - | 28.2µM | - | -
CCCCn1nc(C2CCOC2)nc1-c1cnc(NC)nc1 (stereo not drawn) | - | 25.1µM | - | -
CN(C)C[C@@H]1CN(c2ncccn2)C[C@H]1NC(=O)Cc1c[nH]c2ccccc12 | ? | ? | - | -
CN1CCC2(C1)CN(Cc1ccccc1)c1ccc(C(=O)NC3CCC3)cc12 (stereo not drawn) | - | ? | - | -
CNC(=S)NNC(=O)c1ccc(Br)s1 | . | - | . | .
CCOCCn1c(SCC(=O)OCC)nc2c1c(=O)[nH]c(=O)n2C | . | - | . | .
COc1cccc(C(=O)NCc2nnc3cc(-c4nc(C)no4)ccn23)c1 | - | 28µM | - | -
COc1cccc([S+](=O)([O-])N2CCn3c(nn(-c4ccc(F)cc4F)c3=O)C2)c1 | - | 25µM | - | -
COc1cc2c(cc1OC)C(C[C@H]1CN(C(=O)c3ccc(F)cc3)CC[C@H]1CC(=O)O)=NCC2 | - | - | - | -
COCCn1ccc2c(C3=CCOCC3)nc(-c3cccc4cn[nH]c34)cc21 | - | 35µM | - | -
Cc1noc(C)c1-c1cc2c(cc(C)n2C)c(N2CCN(c3ccccn3)CC2)n1 | - | 31.6µM | - | -
Cc1cc(C(=O)N[C@@H]2CCOC[C@H]2OCC(=O)O)sc1-c1ccccc1 | - | 25µM | - | -
CCCNC(=O)N1CCCCCC1CN1CCCC1 (stereo not drawn) | ? | 25µM | - | -
CCCC/C(=N/NC(=S)Nc1cccc(C)c1)c1ccccc1 | . | - | . | .
CN1C(=O)c2ccc(NC(=O)Cn3nc4c(cc3=O)CCCC4)cc2C1=O | - | 28.2µM | - | -
CC(NC(=O)c1ccc2nccn2c1)c1ccc(F)cc1 (stereo not drawn) | - | 35.5µM | - | -
SMILES | SNCA expr inh | KDM5B inh | IP6K1 inhibitor | HEK293 viab
CC(C)c1ccccc1OCC(O)Cn1cnc2c(cnn2-c2ccc(F)cc2)c1=O (stereo not drawn) | . | - | . | .
COCCN1CCC2(C1)CN(C)c1ccc(C(=O)Nc3ccc(OC)cc3)cc12 (stereo not drawn) | - | ? | - | -
COc1ccccc1CCC(=O)N[C@@H]1CN(c2ncccn2)C[C@H]1CN(C)C | - | 31.6µM | - | -
COc1cc(CNC2CCCCCCC2)ccc1OCC(O)CN1CCSCC1 (stereo not drawn) | - | - | - | -
CN1CCCCC12Cc1ccccc1CN(C(=O)c1ccccc1)C2 (stereo not drawn) | - | 56µM | - | -
O=C(NCc1ccc(F)cc1)C1CCN(Cc2ccccc2-c2ccccc2F)CC1 | . | . | - | .
NC(=O)c1cccc(-c2ccc3c(n2)CN(Cc2ccc(F)cc2)C(=O)CO3)c1 | ? | 35µM | - | ?
COc1ccc(-c2ccc(C(=O)NCCc3ccc(F)cc3)c(Cl)c2)nn1 | . | . | - | .
CNC(=O)c1cc(C)nc2onc(C3CCCN(C(=O)c4cccc(Cl)c4)C3)c12 (stereo not drawn) | . | . | - | .
CNc1ncc(CN(C)C(=O)c2cc(S(N)(=O)=O)ccc2F)cn1 | - | 22µM | - | -
COc1ccc(C(=O)N[C@@H]2CN(C(=O)Nc3ccc(OC(F)(F)F)cc3)CCC[C@H]2O)cc1 | - | - | - | -
CCN1C(=O)C2(CCN(S(=O)(=O)c3ccc(Cl)cc3C)CC2)c2ccccc21 | ? | - | - | -
O=c1c2sccc2nc(SCc2nc(-c3cccc(C(F)(F)F)c3)no2)n1C1CC1 | . | - | . | .
CN(CC(=O)N1CCc2nc3cc(-c4ccccc4)[nH]n3c(=O)c2C1)S(=O)(=O)c1cnc[nH]1 | ? | 28µM | - | -

Screening results from PubChem.
